Only some compounds are listed: those with a hit (about 15% of all), similar ones and a draw of the others.
Gal4-VP16 FLuc: Gal4-VP16 reporter inhibition counter-screen; Drosophila S2 Gal4-VP16 UAS-luciferase, luminescence, 20 h; 3.5% of 310,000 active; Potency, µM (highest dose often 53.6 µM), inactives show at the top dose activity, negative = inhibition, actives largely listed as inhibitors;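 note: Gal4-VP16 expression switched on by copper sulfate through the metallothionein promoter; nearly all actives have a fitted effect of over 50% in size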
RORg inh: blocks mouse ROR gamma transcriptional activity; AID 2551; 5.4% of 310,000 active; Potency, µM (titrated, usually from 53.6 µM), inactives show at the highest dose activity change, negative = inhibition, usual class: inhibitors; Drosophila S2 Gal4-RORgamma UAS-luciferase reporter, 20 h; note: nearly all actives have a fitted effect of over 60% in size
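Luciferase reporter read in Schneider cells carrying Gal4-RORγ (mouse) and UAS-Photinus luciferase; cells given compound 1 h before 700 uM copper sulfate induction, then incubated 20 h at ambient temperature.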
DT40 TDP1 CPT: growth inhibition of DT40 Tdp1-/-;hTDP1 cells with camptothecin (screen for TDP1 inhibitors); AID 686979; 12% of 420,000 active; chicken DT40 Tdp1-/-;hTDP1 cells + 20 nM CPT, ATP luminescence, 48 h; Potency, µM (highest dose often 46.2 µM), without a hit: top-dose activity change, negative = growth inhibition, usual class: inhibitors; note: nearly all actives have a fitted effect of over 55% in size
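Chicken DT40 Tdp1-/- cells complemented with human TDP1, 400 cells/well, exposed to compounds plus 20 nM camptothecin for at least 48 h at 37 C; viability read as ATP content by CellTiter-Glo luminescence.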
ELG1 DNA repair: blocks ELG1-dependent DNA repair in HEK293T cells | Potency, µM (highest dose often 46.1 µM), for the others: at the highest dose activity change, negative = inhibition, most hits filed as inhibitors | 2.3% of 330,000 active | HEK293T ELG1-luciferase reporter, luminescence, 16 h; DNA damage induced by 5-fluorouridine | AID 504467; note: nearly all actives have a fitted effect of over 55% in size
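HEK293T cells expressing luciferase-tagged ELG1 (2,000/well) received 5-Fluorouridine plus compound or DMSO for 16 hr at 37 °C. Luciferase was read by ONE-Glo luminescence after 30 min at room temperature.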
DT40 TDP1 no CPT: qHTS for Inhibitors of human tyrosyl-DNA phosphodiesterase 1 (TDP1): qHTS in cells in absence of CPT; Potency, µM (highest dose often 46.2 µM), without a hit: at the highest dose activity change, negative = growth inhibition, actives largely listed as inhibitors; DT40 Tdp1-/- hTDP1 cells, no CPT, ATP luminescence, 48 h; 15% of 420,000 active; note: nearly all actives have a fitted effect of over 55% in size
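Compound effects on proliferation are scored in DT40 Tdp1-/-;hTDP1 cells in the absence of CPT. ATP levels (CellTiter-Glo luminescence) are recorded after a ≥48 hr, 37 °C incubation.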
12-LOX inh: ALOX12 (human) lipoxygenase inhibition. P18054. purified 12hLO, xylenol orange hydroperoxide absorbance. Potency, µM (titrated, usually from 108 µM), for the others: at the top dose activity change, negative = inhibition, most hits filed as inhibitors. 1.1% of 580,000 active
Target sequence (P18054 whole entry, looked up): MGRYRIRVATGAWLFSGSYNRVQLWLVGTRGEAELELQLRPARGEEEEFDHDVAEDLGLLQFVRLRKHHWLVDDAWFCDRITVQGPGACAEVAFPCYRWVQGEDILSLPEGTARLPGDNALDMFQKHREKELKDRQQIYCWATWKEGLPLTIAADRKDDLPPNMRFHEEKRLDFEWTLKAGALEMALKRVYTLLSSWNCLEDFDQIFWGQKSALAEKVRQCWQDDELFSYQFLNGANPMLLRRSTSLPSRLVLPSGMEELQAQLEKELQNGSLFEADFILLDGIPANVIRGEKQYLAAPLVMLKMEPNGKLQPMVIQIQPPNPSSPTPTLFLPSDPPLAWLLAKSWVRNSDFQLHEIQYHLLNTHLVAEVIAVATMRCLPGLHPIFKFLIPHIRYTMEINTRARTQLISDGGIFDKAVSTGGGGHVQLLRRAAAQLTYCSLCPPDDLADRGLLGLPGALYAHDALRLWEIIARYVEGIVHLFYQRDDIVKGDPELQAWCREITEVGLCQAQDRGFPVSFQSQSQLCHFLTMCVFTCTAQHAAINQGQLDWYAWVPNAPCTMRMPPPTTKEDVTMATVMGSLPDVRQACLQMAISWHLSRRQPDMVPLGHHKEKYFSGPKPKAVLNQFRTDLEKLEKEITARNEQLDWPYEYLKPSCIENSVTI
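Hydroperoxide product was detected by ferrous iron/xylenol orange as the 573 to 405 nm absorbance ratio. Arachidonic acid at 40 uM (final) was turned over for 30 min at room temperature by 150 nM human 12hLO, pH 7.0 Hepes buffer, after 15 min compound preincubation.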
An asterisk follows results filed as active; ? = inconclusive; / = not tested or not shown; [ ] = dose if it differs, or a comment. Calls come from the whole dose curve; as a rule, active = well fitted curve in the direction sought with a large enough effect; inconclusive = small, poorly fitted or top-dose-only effect, or another doubt; inactive = no such curve, though single readings can be large; an effect the other way counts as inactive or inconclusive. % is set by controls: 0 for no effect and ±100 for the full control effect; potency is the fitted concentration of half-maximal effect.

SMILES	Gal4-VP16 FLuc	RORg inh	DT40 TDP1 CPT	ELG1 DNA repair	DT40 TDP1 no CPT	12-LOX inh
Cc1noc(C)c1-c1ccc(C(=O)NCCN2CCOCC2)c2occc12	/	/	?	/	29µM*	-38%
Cc1ccc(O)c(C2=Nc3ccccc3N=C(c3cccs3)C2)c1	?	?	?	14%	16µM*	0%
O=C(Cc1c(F)cccc1Cl)NC1CCN(c2cc(-c3ccccc3)[nH]n2)CC1	/	/	/	/	/	-7%
CCNC(=S)NNC(=O)c1ccccn1	?	8.9µM*	21µM*	-20%	?	11%
Nc1cc(=O)[nH]c(SCc2cccc(Br)c2)n1	/	/	/	/	/	-31%
COCCN(C(=S)Nc1ccccc1OC)C(C)c1cccs1 (configuration not stated)	?	?	23µM*	-2%	29µM*	-22%
Clc1ccc(CNC[C@H]2Cn3c(-c4cccc(Cl)c4)cnc3CO2)cc1	/	/	/	/	/	-43%[176 µM]
C/C(=C\C(=O)c1cccnc1)Nc1ccc(O)cc1	?	13µM*	-20%	?	?	-16%
Cc1ccc(OCC(=O)c2cc(C)c(C)cc2C)c([N+](=O)[O-])n1	?	11µM*	3.7µM*	?	8.2µM*	0%
Cc1ccc(OCc2nc(C3CCCCN3C(=O)CCc3ccccc3)no2)cc1 (configuration not stated)	/	/	/	/	/	8%
COc1ccc(C(=O)N2CCCC(C)(C(=O)NS(=O)(=O)C3CC3)C2)cc1 (configuration not stated)	/	/	?	/	1.5µM*	-16%
Cc1ccc(Cc2nnc3n(-c4ccccc4)nc(C(=O)c4ccccc4)n3c2=O)cc1	-17%	?	?	21µM*	?	0%
Cc1noc(-c2ccc(Cl)cc2)c1C(=O)O/N=C(\N)c1ccc(C(C)(C)C)cc1	7.9µM*	7.1µM*	?	?	?	-5%
O=C(/C=C/c1ccccc1)c1ccc(NC2=NCCCS2)cc1	?	?	15µM*	?	12µM*	-39%
COc1cc(O)c(C(CCN2CCCCC2)c2ccc(N(C)C)cc2)c(OC)c1 (configuration not stated)	2%	?	16µM*	4%	6.5µM*	-4%
CCc1ccc(CNc2ccc(N3CCN(C(C)=O)CC3)cc2)cc1	16%	5%	-19%	?	18µM*	32µM*
Cc1ccc(C(=O)NNC(=O)CSc2nc(N)cc(N)n2)cc1	-2%	-9%	?	1%	-17%	-28%
O=C1NC(=Nc2ccc(F)cc2)SC1Cc1ccc(F)cc1 (configuration not stated)	4%	-17%	?	?	?	46%
CN(C)CCNC(=O)c1nc2nc(-c3ccccc3)c(-c3ccc(O)c(F)c3)cc2n1C	/	/	/	/	/	-27%[176 µM]
COCC(C)NC(=O)NC(=O)c1ccc(Cl)cc1 (configuration not stated)	22%	24%	?	?	-20%	25%
CN(C)S(=O)(=O)c1cccc(NC(=O)CSc2nc3ccccc3[nH]2)c1	8%	14%	?	13µM*	?	-6%
Cc1ccsc1/C=N/NC(=O)c1ccccc1	/	/	/	/	/	44%
Cc1[nH]c2ccccc2c1C(c1ccncc1)N1CCC(C)CC1 (configuration not stated)	1%	0%	?	2%	18µM*	-27%
Cc1ccc(OCCNc2cc(N3CCN(CCO)CC3)ccc2[N+](=O)[O-])cc1C	?	-2%	?	?	29µM*	?
COc1ccc(CNC(=O)CSc2nc3ccc(NC(=O)c4ccccc4C)cc3s2)cc1	/	/	/	/	/	-3%
SMILES	Gal4-VP16 FLuc	RORg inh	DT40 TDP1 CPT	ELG1 DNA repair	DT40 TDP1 no CPT	12-LOX inh
O=C(COC(=O)C1CC(=O)N(c2nc(-c3ccc(Cl)cc3)cs2)C1)c1ccc(Cl)cc1 (configuration not stated)	/	/	/	/	/	-4%
C=C[C@@H](C1=CC(=O)C(OC)=C(OC)C1=O)c1ccccc1	?	?	1.2µM*	/	0.73µM*	?
C=CCOC(=O)C(=O)/C=C/c1ccc2c(c1)Cc1ccccc1-2	7%	26%	?	?	?	14µM*
CCOC(=O)C1=C[C@@H](c2ccccc2)N(S(=O)(=O)c2ccc(C)cc2)[C@H]1c1ccc(OC)cc1	/	/	16µM*	/	?	28%
O=c1[nH]c(=S)[nH]c2c1[C@H](C1CC1)O[C@H](CCc1ccccc1)C2	/	/	?	/	13µM*	?
O=C(NNC(=O)c1ccccc1O)c1cc2ccccc2o1	/	/	?	?	23µM*	?
O=C(Nc1ccc2c(c1)OCO2)C1CCN(c2ccc3nncn3n2)CC1	/	/	/	/	/	-13%
CCc1ccc(/C(C)=N/NC(=O)c2ccccn2)cc1	-8%	?	-3%	?	4%	-3%
CCOC(=O)C1=C[C@@H](C(C)(C)C)N(S(=O)(=O)c2ccc(C)cc2)[C@H]1c1ccc(F)cc1	/	/	18µM*	/	23µM*	3%
Cc1ccc(-n2nc(C)c(C(=O)NCCCN3CCN(c4ccccc4F)CC3)c2-n2cccc2)cc1	/	/	3.3µM*	/	3.7µM*	-24%
Cc1ccc(CNc2ccc3nnc(C4CCC4)n3n2)o1	/	/	/	/	/	14%
COc1cc(C(=O)N(CCCN(C)C)c2nc3c(OC)cccc3s2)cc(OC)c1OC	/	/	?	/	21µM*	?
N#Cc1cc([N+](=O)[O-])ccc1NC(=O)COC(=O)C12CC3CC(CC(C3)C1)C2	-12%	-8%	/	10µM*	/	/
COc1ccccc1N1CCN(C(=O)c2cc(-c3ccc(F)cc3)on2)CC1	-13%	17%	-6%	-9%	?	-8%
CCCN1CCC(NC(=O)c2cccc(Oc3ccccc3)c2)CC1	5%	-12%	?	?	23µM*	-6%
Cc1ccc(N=C2C=CC(C)(C(Cl)(Cl)Cl)C=C2)cc1C (configuration not stated)	/	/	/	/	/	-8%
COc1ccc(-c2ccc3nnc(CNC(=O)Cc4cccc(OC)c4)n3n2)cc1	/	/	/	/	/	16%
CC1=C(C(=O)Nc2ccc(C)cc2C)C2(CCCCC2)OC1=O	/	/	/	/	/	-24%
